Measurements: PubChem BioAssay AID1159606 (Sanford-Burnham Center for Chemical Genomics, 2016)
About 7,300 (2%) of roughly 360,000 compounds were called active. Rule as the data show it: active = inhibition above about 50%; inactive = the rest. This excerpt belongs to a sample that is enriched for actives.

Experiment: inhibitors of TWEAK-Fn14 signaling, primary screen, luciferase reporter cells, uHTS (AID 1159606)
Details: TWEAK-stimulated Fn14 reporter cells, luciferase luminescence, 8 h; at 10 µM; hits give high values

inhibition, inactive:
O=C(NNC(=O)c1cccc(S(=O)(=O)Nc2ccc(Cl)cc2)c1)c1ccc(=O)[nH]c1 12.3%
COC(=O)c1cc(NC2c3ccccc3C(=O)N2c2ccc(Cl)cn2)cc(C(=O)OC)c1 (stereo not given) -15.2%
CCCCOCCCNC(=O)C[C@@H]1C[C@@]2(C(=O)OC)CCCCC=C2N(CCC2=CCCCC2)C1=O 11%
COC(=O)[C@]12CCCCC=C1N(Cc1ccco1)C(=O)[C@H](CC(=O)NCC1CCCCC1)C2 -2.8%
CCCCCn1nnnc1C1c2ccccc2C(=O)N1Cc1ccco1 (stereo not given) 16.5%
NS(=O)(=O)c1cccc(NC(=O)COC(=O)c2cc([N+](=O)[O-])ccc2N2CCCC2)c1 -16.4%
CCOc1c2ccc(C(=O)NCc3ccc(OC(F)(F)F)cc3)cc2nn1C -25.1%
C=CCn1c(=S)[nH]c2scc(-c3ccco3)c2c1=O 2.15%
OCCNCCOc1ccc(Cl)c(Cl)c1 5.07%
Cc1oc2cc([N+](=O)[O-])c(O)c([N+](=O)[O-])c2c1C(=O)c1ccc(Br)cc1 20%
CC(C)C[C@@H]1COc2cc(N3CCC[C@@H]3CO)ccc2S(=O)(=O)N1 15.8%
Nc1ccc(S(=O)(=O)Nc2nccc(/C=C/c3ccc(Br)s3)n2)cc1 -5.92%
Cc1ccc(C2Nc3ccccc3C(=O)N2CCN2CCNC2=O)cc1 (stereo not given) -6.92%
O=C(Nc1cccc(Cl)c1)Nc1ccccc1NS(=O)(=O)c1cccs1 10.4%
COc1ccccc1/C=C/C=N/n1c(-c2ccc(Cl)cc2Cl)n[nH]c1=S -13.9%
CN(C)CCn1c2c(c(SCC(=O)Nc3ccccc3C(F)(F)F)nc1=O)CCCC2 -2.47%
CCCCn1nnnc1C1(C)CCC(=O)N1Cc1ccc(OC)c(OC)c1 (stereo not given) 2.84%
NC(=O)c1nnsc1-c1ccc(-c2snnc2C(N)=O)cc1 16.3%
CCCCOC(=O)c1ccc(NC(c2ccc(C)cc2)P(=O)(OC)OC)cc1 (stereo not given) 4.7%
O=S(=O)(Nc1ccc(OC(F)(F)F)cc1)c1cccc2nonc12 -6.65%
COC(=O)Nc1ncc(CN2CCCCC2)s1 1.88%
Cc1cc(C(C)(C)C)cc(C)c1N -8.01%
CC(C)(C)C(=O)c1c(N)[nH]c(C(=O)c2ccccc2)c1-c1ccc(F)cc1 -3.63%
CCN(C(=O)CSc1nnnn1-c1ccccc1OC)C1CCS(=O)(=O)C1 (stereo not given) 3.05%
CCN(CC)CCn1cnc2c1c(=O)n(CCOC(=O)c1cc(OC)c(OC)c(OC)c1)c(=O)n2C -2.5%
CC(=O)c1ccc(OCCCC(=O)Nc2ccc(C)c(S(=O)(=O)N3CCOCC3)c2)cc1 -0.59%
Nc1nc(SCC(=O)Nc2cc(C(F)(F)F)ccc2Cl)[nH]c(=O)c1NC(=O)c1ccco1 10%
CCOC(=O)N1CCN(C(c2ccnc3ccccc23)c2nnnn2-c2c(C)cccc2C)CC1 (stereo not given) 8.32%
Cc1cc(C)cc(NC(=O)N2CCC(NC(=O)c3ccc(F)cc3)CC2)c1 -39.6%
COc1ccc(COC(=O)c2n[nH]c3ccccc23)cc1F -8.86%
CC(=O)c1ccc(-c2cnc3c(NC=O)cc(-c4cccc(NS(C)(=O)=O)c4)cn23)cc1 -8.7%
CCOC(=O)c1c(C)[nH]c(C)c1S(=O)(=O)NCCCc1ccco1 -7.27%
Cc1noc(/C=C/c2ccco2)c1S(=O)(=O)N1CCC(C(=O)N2CCc3ccccc32)CC1 6.06%
O=C(NCc1ccc(F)cc1F)[C@@H]1CCCN1C(=O)[C@@H]1CCCN1C(=O)c1cccc(Cl)c1 22.6%
COc1cccc(NC(=O)CC(c2ccc(OC(C)C)cc2)c2ccccc2OC)c1 (stereo not given) -21.3%
CC1CN(S(=O)(=O)c2ccc(C(=O)Nc3sccc3C(N)=O)cc2)CC(C)O1 (stereo not given) -0.86%
C=CCC[C@@H](Cc1ccc(F)cc1)C(=O)O[C@H](CNC(=O)[C@H](CC=C)CC(=O)N(CCO)Cc1ccccc1)c1ccccc1 36.5%
O=C(N/N=C/c1ccccn1)c1cccc(NC(=O)c2ccc(Cl)cc2)c1 9.71%
CC(=O)N1CCC(C(=O)Nc2nc(-c3ccccc3)ns2)CC1 14.9%
O=C(Nc1ccc2c(c1)CCC2)c1cccc(S(=O)(=O)Nc2ccccc2Cl)c1 25.9%
CCOC(=O)/C=C/CN(C(=O)OC(C)(C)C)S(=O)(=O)N1CC=CC1 8.4%

inhibition, active:
CC(C)=C(NC(=O)c1ccco1)C(=O)NCCc1nc2ccccc2[nH]1 83.7%
CCOc1ccc2nc(NC(=O)c3cc([N+](=O)[O-])ccc3N3CCOCC3)sc2c1 58.5%
COc1ccc2c(c1)c(=Cc1ccc(N(C)C)cc1)c1cc(-c3ccccc3)[n+](C)n12 100%
COc1ccc(Nc2ncc(F)c(N3CCOCC3)n2)cc1 60.1%
NS(=O)(=O)c1ccc(NC(=O)COC(=O)c2c3c(nc4ccccc24)/C(=C\c2ccc4c(c2)OCO4)CCC3)cc1 55.8%
CC1CCN(C(=O)c2ccc(S(=O)(=O)Cc3cc(F)ccc3F)c([N+](=O)[O-])c2)CC1 83.4%
COc1ccc(C(C#N)=C2C=CC(=NO)c3ccccc32)cc1 88%
O=[N+]([O-])c1ccc(Oc2ccc(F)cc2Br)c2ccncc12 69.9%
S=C(NN=Cc1ccccn1)Nc1ccccn1 105%
